The values that follow come from PubChem BioAssay (NCI).

Values joined by “and” are separate entries in the source; they are usually repeats but may differ in a detail not shown here. Equal entries are not always repeated. The panel holds about 83,000 compounds, 20% with a hit somewhere; the sample as a whole holds those more often.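 Method: cells in 96-well plates; compound added at one concentration; 48 h incubation; percent growth measured; values under 10 scored active.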 Values without a mark were called inactive. Active and inactive are the calls of the source.

Holding throughout (assay): NCI-60 one-dose screen, 48 h (100 = growth as untreated, 0 = no growth, -100 = all killed)
What all share (conditions): 10 µM unless noted

Assay [1] concerns HCT-15 colon.
Assay [2] deals with HT29 colon.
Assay [3] has as its system SNB-75 CNS.
The subject of assay [4] is SNB-19 CNS.
The test system of assay [5] is U251 CNS.
The subject of assay [6] is PC-3 prostate.
The test system of assay [7] is SK-MEL-5 melanoma.
Assay [8] deals with UACC-62 melanoma.
For assay [9], the system named is LOX IMVI melanoma.
In assay [10] the test system is SK-MEL-28 melanoma.

In the case of `CCC1(NC(=O)c2cc(F)c(F)c(F)c2F)C(=O)NC(=O)N(C(C)C)C1=O` (stereo not given), the growth is 12.4% in assay [1]; 76.6% in assay [2]; 88.4% in assay [3]; 92.7% in assay [4]; 90.6% in [5]; 93% in assay [6]. Moreover, the growth is 64.7% in [7], 48.6% in assay [8], 42% in [9] and 53.2% in [10].

As for `O=C(Cc1ccccc1)NC(O)C(Cl)(Cl)Cl` (stereo not given), the growth in [1] is 118%; in assay [2], 99.3%; in [3] it was 86.1%; in assay [4], 95%; in assay [5], 99.9%; in assay [6], 106%. Moreover, the growth in assay [7] was 105%; in [8], 97.9%; in assay [9], 101%; in assay [10] it was 110%.

Regarding `C/C(=C\c1ccn(-c2ccc(N)c(C(F)(F)F)c2)n1)[C@@H]1C[C@@H]2O[C@]2(C)CCC[C@H](C)[C@H](O)[C@@H](C)C(=O)C(C)(C)[C@@H](O)CC(=O)O1`, the growth was 20% in assay [1]; 13% in [2]; -2.27% (active) in assay [3]; 38% in assay [4]; 26.3% in [5]; 15.7% in [6]. Moreover, the growth is 21.5% in assay [7], 20.7% in assay [8], 26.2% in assay [9] and 55.8% in assay [10].

For the molecule `O=C1CCCCC1CN1CCCCC1` (stereo not given), the growth in [1] is 99.9%; in [2], 85.3%; in assay [3], 109%; in assay [4], 108%; in assay [5], 100%; in assay [6], 97.8%. The growth is 104% in assay [7], 99.4% in [8], 95.4% in assay [9] and 106% in assay [10].

`CC1OC(=O)C(C(C)C)NC(=O)C(C(C)C)OC(=O)C(C(C)C)NC(=O)C(C)OC(=O)C(C(C)C)NC(=O)C(C(C)C)OC(=O)C(C(C)C)NC(=O)C(C)OC(=O)C(C(C)C)NC(=O)C(C(C)C)OC(=O)C(C(C)C)NC1=O` (stereo not given): the growth in assay [1] was -3.27% (active); in assay [2], -32.3% (active); in assay [3], -18.5% (active); in assay [4], -17% (active); in assay [5] it was -41.9% (active); in assay [6], -49.8% (active). Further, the growth in assay [7] is -74.5% (active); in [8] it was 5.04% (active); in [9], -26.4% (active); in [10] it was -28.8% (active).

Turning to `COc1ccc2c(c1)c(-c1nc(-c3cn(C)c4ncccc34)cs1)cn2CCCCN1CCOCC1`, the growth is -42.1% (active) in assay [1]; -87.8% (active) in [2]; 43.6% in assay [3]; 35.1% in assay [4]; -55.3% (active) in assay [5]; 31.3% in [6]. Besides, the growth is 14.5% in [7], 3.59% (active) in assay [8], -78.8% (active) in assay [9] and -93.5% (active) in assay [10].

As to `N#CC(NC(=O)CCl)=C(Cl)Cl`, the growth in assay [1] is -21.1% (active); in assay [2] it was -49.2% (active); in assay [3], 66.6%; in assay [4], 60.3%; in assay [5], 9.19% (active); in [6], 37.7%. Moreover, the growth in [7] was 25.4%; in assay [8], -5.68% (active); in assay [9], -56.4% (active); in assay [10], -39.9% (active).

As to `N#CCc1ccc(CC#N)cc1`, the growth in assay [1] is 96.5%; in [2], 92.4%; in assay [3] it was 101%; in assay [4], 93.2%; in assay [5], 93.6%; in assay [6], 91.2%. Also, the growth in [7] is 101%; in [8] it was 92.3%; in [9], 101%; in assay [10] it was 101%.

In the case of `COC(=O)C12C3C4C1C1C2C3C41NC(=O)c1csc([C@@H](C[C@H](C(C)C)N(C)C(=O)[C@@H](NC(=O)[C@H]2CCCCN2C)C2CC2)OC(C)=O)n1` (stereo not given in full), the growth in [1] is 12.6%; in assay [2] it was -16.7% (active); in assay [3], 45.3%; in assay [4] it was 39.7%; in [5] it was 10.8%; in assay [6], 23.5%. In addition, the growth in assay [7] is -14.7% (active); in [8], 48%; in assay [9], 16.3%; in [10], 57.8%.

For `CC1(C)C2CCC1(CS(=O)(=O)O)C(=O)C2` (stereo not given), the growth in [1] is 91.7% and 104%; in assay [2], 98.2% and 108%; in assay [3], 95% and 82.9%; in assay [4], 101% and 109%; in assay [5], 90.8% and 101%; in assay [6] it was 94.6% and 94.5%. The growth in assay [7] is 105% and 115%; in [8], 88.3% and 93.2%; in [9], 77.1% and 100%; in assay [10], 109% and 126%.

In the case of `O=C(NCCCN1CC1)Nc1cccc2ccccc12`, the growth was 106% and 100% in assay [1]; 83.9% in assay [2]; 105% and 102% in assay [3]; 88.5% and 95% in [4]; 87% and 86.6% in assay [5]; 87.8% and 89.7% in assay [6]. Further, the growth in assay [7] is 107% and 93.3%; in assay [8], 98% and 105%; in [9], 95.6% and 78.4%; in [10], 107% and 115%.

With `CC1(C)C=Cc2c(ccc3c2[N+]([O-])=C2C3=C[C@@]34NC(=O)[C@]5(CCCN5C3=O)C[C@@H]4C2(C)C)O1`, the growth was 46.8% in [1]; 24.6% in assay [2]; 62.1% in assay [3]; 50.7% in assay [4]; 35.3% in assay [5]; 45.5% in [6]. Also, the growth in [7] is 19.2%; in assay [8], 64.6%; in assay [9] it was 27.6%; in assay [10], 71.1%.
